# Structures can show the parent of a compound that is named as a salt.
# Assays:
# Details in all cases: incubation time: 27 h, anaerobic, 37 °C;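 for the amine columns active = adjusted P below 0.05 in both replicates with a change the same way and a mean fold change under 0.8 or over 1.25; inactive = the rest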
# [1] = tested on: Clostridium sporogenes DSM 1664; assay: growth (OD595) fold change vs plate DMSO controls (fold change (ratio)); higher = more growth
# Procedure, shortened: (§1)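 Growth is the fold change relative to the median of plate DMSO controls. Readings came from anaerobic mGAM cultures in 96-well plates grown for 27 h at 37 °C and read at 595 nm. They were blank-subtracted, corrected for compound background with 20 µM compound solutions in water, and converted to OD with a calibration factor of 5. Values are means of 2 biological replicates, and fold changes above 1.5 were set to NA.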
# [2] = tested on: Escherichia coli IAI1; assay: as above
# Procedure, shortened: as §1
# [3] = tested on: Klebsiella aerogenes DSM 30053; assay: as above
# Procedure, shortened: as §1
# [4] = tested on: Ruminococcus gnavus DSM 108212; assay: as above
# Procedure, shortened: as §1
# [5] = tested on: Klebsiella aerogenes DSM 30053; assay: fold change of Histamine concentration vs plate DMSO controls (fold change (ratio)); higher = more amine produced, active = hit call of the paper (significant change in both replicates, either direction)
# Procedure, shortened: (§2)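 In 80 µL wells, cultures of four gut bacterial strains in mGAM started at OD 0.1 before a 1:1 dilution and grew anaerobically at 37 °C for 27 h. Compounds were added to 20 µM final, except sweeteners at 50 µM final. After extraction of whole cultures with cold acetonitrile/methanol plus 0.1% formic acid and centrifugation, amines were measured by LC–triple-quadrupole MS in dynamic MRM mode against external calibration curves, with within-batch drift correction. Values give fold change over DMSO controls on the same plate, averaged across 2 biological replicates.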
# [6] = tested on: Clostridium sporogenes DSM 1664; assay: fold change of Tryptamine concentration vs plate DMSO controls (fold change (ratio)); higher = more amine produced, active = hit call of the paper (significant change in both replicates, either direction)
# Procedure, shortened: as §2
# [7] = tested on: Ruminococcus gnavus DSM 108212; assay: as above
# Procedure, shortened: as §2
# [8] = tested on: Escherichia coli IAI1; assay: fold change of Putrescine concentration vs plate DMSO controls (fold change (ratio)); higher = more amine produced, active = hit call of the paper (significant change in both replicates, either direction)
# Procedure, shortened: as §2
# [9] = tested on: Klebsiella aerogenes DSM 30053; assay: as above
# Procedure, shortened: as §2
# [10] = tested on: Escherichia coli IAI1; assay: fold change of Cadaverine concentration vs plate DMSO controls (fold change (ratio)); higher = more amine produced, active = hit call of the paper (significant change in both replicates, either direction)
# Procedure, shortened: as §2
# [11] = tested on: Klebsiella aerogenes DSM 30053; assay: as above
# Procedure, shortened: as §2
# [12] = tested on: Ruminococcus gnavus DSM 108212; assay: fold change of 2-Phenylethylamine concentration vs plate DMSO controls (fold change (ratio)); higher = more amine produced, active = hit call of the paper (significant change in both replicates, either direction)
# Procedure, shortened: as §2
SMILES,growth [1],growth [2],growth [3],growth [4],fold change of Histamine concentration [5],fold change of Tryptamine concentration [6],fold change of Tryptamine concentration [7],fold change of Putrescine concentration [8],fold change of Putrescine concentration [9],fold change of Cadaverine concentration [10],fold change of Cadaverine concentration [11],fold change of 2-Phenylethylamine concentration [12]
O=C(c1ccc(OCCN2CCCCC2)cc1)c1c(-c2ccc(O)cc2)sc2cc(O)ccc12 [Raloxifene hydrochloride] (20 µM),1.19,1.08,1.04,1.2,0.986 (inactive),0.932 (inactive),0.941 (inactive),0.976 (inactive),1.03 (inactive),1.01 (inactive),1.01 (inactive),0.917 (inactive)
O=C1OC(c2ccc(O)cc2)(c2ccc(O)cc2)c2ccccc21 [Phenolphthalein] (20 µM),1.03,0.983,0.993,0.964,1 (inactive),0.974 (inactive),1 (inactive),0.991 (inactive),0.977 (inactive),0.965 (inactive),1.02 (inactive),0.986 (inactive)
CCOc1nc2cccc(C(=O)O)c2n1Cc1ccc(-c2ccccc2-c2nnn[nH]2)cc1 [Candesartan] (20 µM),1.16,0.982,1.01,1.19,0.965 (inactive),1.04 (inactive),0.975 (inactive),0.981 (inactive),1 (inactive),1.03 (inactive),1.01 (inactive),0.947 (inactive)
CC(=O)[C@H]1CC[C@H]2[C@@H]3C=CC4=CC(=O)CC[C@@]4(C)[C@@H]3CC[C@]12C [Dydrogesterone] (20 µM),1.08,0.983,0.99,0.994,1.03 (inactive),0.933 (inactive),0.978 (inactive),0.911 (inactive),1.01 (inactive),1.04 (inactive),0.983 (inactive),1 (inactive)
CC(COc1ccccc1)N(CCCl)Cc1ccccc1 (centres undefined) [Phenoxybenzamine hydrochloride] (20 µM),0.887,1.03,1.01,1.02,1.02 (inactive),1 (inactive),1.01 (inactive),1.02 (inactive),1.02 (inactive),0.963 (inactive),0.985 (inactive),1.05 (inactive)
CN1CCN(CCCN2c3ccccc3Sc3ccc(Cl)cc32)CC1 [Prochlorperazine dimaleate] (20 µM),1.06,1.11,1.14,0.858,0.917 (inactive),1.04 (inactive),0.87 (inactive),0.974 (inactive),0.979 (inactive),0.971 (inactive),1.02 (inactive),0.97 (inactive)
CCN(Cc1ccncc1)C(=O)C(CO)c1ccccc1 (centres undefined) [Tropicamide] (20 µM),0.93,1.01,1.04,0.969,0.947 (inactive),1.06 (inactive),0.984 (inactive),1.03 (inactive),0.967 (inactive),0.991 (inactive),1.03 (inactive),0.959 (inactive)
COCCCOc1cc(C[C@@H](C[C@H](N)[C@@H](O)C[C@H](C(=O)NCC(C)(C)C(N)=O)C(C)C)C(C)C)ccc1OC [Aliskiren hemifumarate] (20 µM),1.02,0.992,1,0.808,1.06 (inactive),1 (inactive),1.04 (inactive),1 (inactive),1.02 (inactive),1 (inactive),0.987 (inactive),1.05 (inactive)
O=C1CC2(CCCC2)CC(=O)N1CCCCN1CCN(c2ncccn2)CC1 [Buspirone hydrochloride] (20 µM),0.958,1.07,0.968,0.992,1.09 (inactive),1.05 (inactive),1.05 (inactive),1.02 (inactive),1.01 (inactive),1.05 (inactive),0.99 (inactive),1.05 (inactive)
CC(=O)S[C@@H]1CC2=CC(=O)CC[C@]2(C)[C@H]2CC[C@@]3(C)[C@@H](CC[C@@]34CCC(=O)O4)[C@H]12 [Spironolactone] (20 µM),1.1,0.915,0.916,0.833,1 (inactive),1.03 (inactive),1.06 (inactive),1.02 (inactive),1.01 (inactive),1.02 (inactive),1 (inactive),1.01 (inactive)
CCC(=O)O[C@@H](O[P@](=O)(CCCCc1ccccc1)CC(=O)N1C[C@H](C2CCCCC2)C[C@H]1C(=O)O)C(C)C [Fosinopril] (20 µM),1.01,1.09,1.05,1.08,1.06 (inactive),0.979 (inactive),1.05 (inactive),1.3 (inactive),1.01 (inactive),0.939 (inactive),1 (inactive),1.08 (inactive)
CCC(=O)[C@@]1(C)[C@H](C)C[C@H]2[C@@H]3CCC4=CC(=O)C=C[C@]4(C)[C@H]3[C@@H](O)C[C@@]21C [Rimexolone] (20 µM),1.08,0.953,1.01,1.07,1.02 (inactive),0.98 (inactive),1.05 (inactive),0.983 (inactive),1 (inactive),1.01 (inactive),0.991 (inactive),1.04 (inactive)

# Source: the supplement of paper PMC12494721
